Results on 40 compounds are retold here after the supplement of paper PMC10981050.

“And” between values parts separate entries of the source, which are not always exact repeats. Identical values can stand only once. Counter-ions that a name gives are not always drawn.

In the assay the test system is K562. The assay can be described thus: cell viability relative to vehicle control; higher = less cytotoxic. The settings on record: 10 µM; SRSF2 genotype: SRSF2 P95H/wt. Put shortly:
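After removal of identity-inconsistent compounds, the Selleck bioactive, kinase and epigenetic probe libraries were screened on CRISPR-edited mutant clones and isogenic wild-type clones of four leukaemia lines. Plates were 384-well, each well holding 2000 cells in 50 µL medium and receiving a single 10 µM acoustically dispensed dose. CellTiter-Glo luminescence was read 48 h later, after the supernatant was taken off. Genedata Screener was used to express viability as percent of the on-plate vehicle control.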
By cell viability is commonly meant a read-out of living cells in per cent, often relative to untreated cells. For `Cc1cc(C)c(-c2csc(NC(=O)c3ccccc3)n2)c(C)c1`, the cell viability is 58.4% and 51.8%.

As for `O=C(/C=C/c1ccc(O[C@@H]2O[C@H](CO)[C@@H](O)[C@H](O)[C@H]2O)cc1)c1ccc(O)cc1O` [Isoliquiritin], the cell viability is 96.8% and 98%.

On to `COc1ccc(-c2oc3c(CC=C(C)C)c(O)cc(O)c3c(=O)c2O[C@@H]2O[C@@H](C)[C@H](O)[C@@H](O)[C@H]2O)cc1` [Baohuoside I], for which the cell viability is 101% and 98.2%.

With `CCCCCCCCCC(=O)N[C@@H](Cc1c[nH]c2ccccc12)C(=O)N[C@H](CC(N)=O)C(=O)N[C@@H](CC(=O)O)C(=O)N[C@@H]1C(=O)NCC(=O)N[C@@H](CCCN)C(=O)N[C@@H](CC(=O)O)C(=O)N[C@H](C)C(=O)N[C@@H](CC(=O)O)C(=O)NCC(=O)N[C@H](CO)C(=O)N[C@@H]([C@H](C)CC(=O)O)C(=O)N[C@@H](CC(=O)c2ccccc2N)C(=O)O[C@@H]1C` [Daptomycin], the cell viability is 94.1% and 95.3%.

As to `c1ccc2occc2c1` [2,3-Benzofuran], the cell viability was 105% and 91%.

As to `O=C(O)CC(C(=O)O)n1c(O)c(C2=c3cc(Br)ccc3=NC2=O)sc1=S` (stereo not given), the cell viability was 96.1% and 99.4%.

Regarding `CCN1CCN(c2cc3c(cc2F)c(=O)c(C(=O)O)cn3C2CC2)CC1` [Enrofloxacin], the cell viability was 98.9% and 111%.

Consider `COc1ccc2c(c1O)-c1c(O)c(OC)cc3c1[C@H](C2)[N+](C)(C)CC3` [Magnoflorine], for which the cell viability was 97.9% and 97.3%.

Consider `CC(=O)OCC(=O)[C@@]1(O)CC[C@H]2[C@@H]3CCC4=CC(=O)CC[C@]4(C)[C@@]3(F)[C@@H](O)C[C@@]21C` [Fludrocortisone acetate], for which the cell viability was 110% and 103%.

In the case of `NC(=O)NO` [Hydroxyurea (Cytodrox)], the cell viability is 102% and 106%.

Turning to `Nc1ncnc2c1nc(Br)n2[C@@H]1O[C@@H]2COP(=O)(O)O[C@H]2[C@H]1O` [8-Bromo-cAMP], the cell viability is 66.5% and 72.5%.

Turning to `Cc1cccc(Nc2nc(-c3ccncc3)cs2)c1`, the cell viability is 78.1% and 89.2%.

Consider `CC12CCC(CC1)C(C)(C)O2` [Eucalyptol], for which the cell viability was 104% and 102%.

In the case of `CCc1c(Cl)c(O)c(Cl)c(O)c1C(=O)O[C@H]1[C@H](O)[C@H](OC)[C@H](OC/C2=C\C=C\C[C@H](O)/C(C)=C/[C@H](CC)[C@@H](O[C@@H]3OC(C)(C)[C@@H](OC(=O)C(C)C)[C@H](O)[C@@H]3O)/C(C)=C/C(C)=C/C[C@@H]([C@@H](C)O)OC2=O)O[C@@H]1C` [Fidaxomicin], the cell viability is 81.3% and 80.5%.

Turning to `CO[C@H]1/C=C/O[C@@]2(C)Oc3c(C)c(O)c4c(O)c(c(/C=N/N5CCN(C)CC5)c(O)c4c3C2=O)NC(=O)/C(C)=C\C=C\[C@H](C)[C@H](O)[C@@H](C)[C@@H](O)[C@@H](C)[C@H](OC(C)=O)[C@@H]1C` [Rifampin], the cell viability is 106% and 97.3%.

As to `COc1ccc(C2CNC(=O)C2)cc1OC1CCCC1` (stereo not drawn) [S-(+)-Rolipram], the cell viability was 94.7% and 105%.

`C#C[C@]1(O)CC[C@H]2[C@@H]3CCc4cc(OC5CCCC5)ccc4[C@H]3CC[C@@]21C` [Quinestrol]: the cell viability was 78.4% and 83.7%.

With `COc1cccc2cc(-c3nc([C@H]4CC[C@H](C(=O)O)CC4)n4ncnc(N)c34)[nH]c12`, the cell viability was 36.1% and 37%.

With `O=C(/C=C/c1ccc(O)c(O)c1)c1ccc(O)cc1O` [Butein], the cell viability was 62% and 61%.

For the compound `CN(C)c1ccc(C(=O)NCCCCCCC(=O)NO)cc1`, the cell viability is 1.52% and 16.7%.

`O=c1c2cc(O[C@@H]3O[C@H](CO)[C@@H](O)[C@H](O)[C@H]3O)c(O)cc2oc2cc(O)c([C@@H]3O[C@H](CO)[C@@H](O)[C@H](O)[C@H]3O)c(O)c12` [Neomangiferin]: the cell viability was 95.1% and 100%.

On to `O=c1[nH]c(=O)n([C@H]2C[C@H](O)[C@@H](CO)O2)cc1/C=C/Br` [Brivudine], for which the cell viability is 97.4% and 92%.

Turning to `Cc1c(C(=O)Nc2ccc(Oc3ccnc4[nH]cc(-c5ccccc5)c34)c(F)c2)c(=O)n(-c2ccc(F)cc2)n1C`, the cell viability was 75.3% and 86.8%.

For the compound `CC(=O)CCc1ccc(OC(C)=O)cc1` [Pherocon (4-(4-Acetoxyphenyl)-2-butanone)], the cell viability was 111% and 109%.

For the compound `C[C@@H](N)[C@H]1CC[C@H](C(=O)Nc2ccncc2)CC1`, the cell viability was 105% and 97.4%.

Regarding `COC(=O)C=Cc1ccc(O)c(OC)c1` [Ferulic acid methyl ester], the cell viability was 106% and 99.9%.

Turning to `CN1C(N)=N[C@](C)(c2cc(NC(=O)c3ccc(F)cn3)ccc2F)CS1(=O)=O` [Verubecestat (MK-8931)], the cell viability is 92.7% and 98.7%.

Turning to `C[C@H]1O[C@@H](Oc2c(-c3cc(O)c(O)c(O)c3)oc3cc(O)cc(O)c3c2=O)[C@@H](O)[C@@H](O)[C@@H]1O` [Myricitrin (Myricitrine)], the cell viability is 94.5% and 101%.

With `O=C(O)C1=CO[C@@H](O[C@@H]2O[C@H](CO)[C@@H](O)[C@H](O)[C@H]2O)[C@H]2[C@@H]1C=C[C@]2(O)CO` [Monotropein], the cell viability is 110% and 104%.

With `CNC(=O)[C@H](Cc1c[nH]c2ccccc12)NC(=O)[C@@H](CC(=O)NO)CC(C)C` [Ilomastat (GM6001, Galardin)], the cell viability is 101% and 105%.

`COC(c1ccccc1)(c1ccccc1)[C@H](Oc1nc(C)cc(C)n1)C(=O)O` [Ambrisentan]: the cell viability was 103% and 96.5%.

`COc1ccc2c3c1O[C@H]1C[C@@H](O)C=C[C@@]31CCN(C)C2` [Galanthamine]: the cell viability is 103% and 106%.

For the compound `CCC(=O)O[C@@H]1CC(=O)O[C@H](C)C/C=C/C=C/[C@H](O)[C@H](C)C[C@H](CC=O)[C@H](O[C@@H]2O[C@H](C)[C@@H](O[C@H]3C[C@@](C)(O)[C@@H](OC(=O)CC)[C@H](C)O3)[C@H](N(C)C)[C@H]2O)[C@H]1OC` [Midecamycin], the cell viability is 84.3% and 87.1%.

As for `O=C(O)CCc1ccc(O)cc1O` [Hydroumbellic acid], the cell viability was 96% and 92.8%.

Consider `CCCn1/c(=N/C(=O)c2cccc(C(N)=O)c2)[nH]c2ccccc21` [Takinib], for which the cell viability stood at 100%.

For the compound `Cc1cc(F)c(Nc2ncnc3cc(OCc4ccccc4)ccc23)cc1O`, the cell viability was 82.7% and 95.5%.

For `COc1ccc(NC(=O)c2ccc(C(=N)N(C)C)cc2)c(C(=O)Nc2ccc(Cl)cn2)c1` [Betrixaban maleate], the cell viability is 96.1% and 95.9%.

On to `Cc1cn([C@H]2C=C[C@@H](CO)O2)c(=O)[nH]c1=O` [Stavudine], for which the cell viability is 104% and 107%.

Regarding `O=C1/C(=C/c2cccs2)CC/C1=C\c1cccs1`, the cell viability was 99.2% and 106%.

On to `CN1CC(=O)N2[C@H](c3ccc4c(c3)OCO4)c3[nH]c4ccccc4c3C[C@@H]2C1=O` [Tadalafil (Cialis)], for which the cell viability is 101% and 99.7%.
